These sequences were tested against PLEKHN1 (assay: pooled miR-30 sensor sort-seq; sequence = guide strand). Settings: shRNA.
Further: reference of the scale not given here.

Sequence	sensor-assay potency score (higher = more potent)
TCGCTGGTTCTCCAGGTCCAGG	-2
TGACCGTAGTCCTCGTAGCTGG	-1.04
TTGAACACACTCAGGAATGGCT	-0.516
TTCTCCTCCAGGTTGATGTGGA	-0.466
TAGTGGAAGAGCTTGTTGGCGG	-0.587
TAGCTCCAGGTAGCAGTCGCTG	-1.67
TGAAATGTGAGTCCTTCCGAGC	-1.13
TCCAGGTCCAGGATGTCCGTGC	-1.12

The sequences below were run against PLK1S1 in the same assay as above. Settings: shRNA.

Sequence	sensor-assay potency score (higher = more potent)
TTGAGTCTCATATTCGAGCTTC	0.47
TATTTCAGCTTAACTCTGCATG	-0.461
TTGTACTACACAGCTGTCTGTC	-0.193
TATTCCACTATTGTCATTCAGA	-0.697
TTGGTTTCGAGTATGAGCCTTC	0.232
TATTCTGAAACTGGTATCGGAG	-0.809
TTTGTCTCGAATGCACCGCTGC	-0.55
TAGTTTTACATATTTCAGCTTA	-0.42
TTTGAGCATAGCATCTTCTTAA	-0.677
TAGATGAAAAACTAGCTTCCGA	-0.0275
TTCAGATTCACATATTTCCTTC	-0.129

These sequences were tested against PLN in the same assay as above. Settings: shRNA.

Sequence	sensor-assay potency score (higher = more potent)
TTAGTCTTAATCTTGACCTTTT	-0.719
TTTCACAAAGAAACTCTTCTAC	0.725
TTGAGGCTCTTCTTATAGCTGA	-0.603
TTGTTTTCCTGTCTGCATGGGA	0.161
TTTGACGTGCTTGTTGAGGCAT	0.851
TTTAGTCTTAATCTTGACCTTT	-0.026
TAGCTTTTGACGTGCTTGTTGA	-0.611
TATAGCTGAGCGAGTGAGGTAT	-0.0267
TCTGTAGCTTTTGACGTGCTTG	-0.521
TAAGATGAGACAGAAATTGATA	-0.754
TTGACGTGCTTGTTGAGGCATT	-0.832
TTAATCTTGACCTTTTCACAAA	-1.35

These sequences were tested against PLS1 in the same assay as above. Settings: shRNA.

Sequence	sensor-assay potency score (higher = more potent)
TTTAAGAGTCTGATTGACCCAT	0.465
TTAACAATGCAATCAGAGCTTC	-0.361
TGTGCTTATAGATTTATCCTTG	0.0263
TTCCTTGCTCTCTCCTTCCAGT	-0.4
TTTATCTGCTTCTTGAAGCATG	-0.495
TATCTTTGCTTTTTAATTCTTG	-0.576
TTAGTGACACAAACTCTTCAAA	-0.919
TAAATTTTCAGAAATAGTGAAT	-0.578
TTAAGAGTCTGATTGACCCATT	-0.779

— the OligoGym collection
